Bioassay records as filed in PubChem.
An excerpt weighted towards active compounds, which were near 4.5% of everything screened.
aSyn 5UTR inh – MLPCN primary screen, SNCA 5' untranslated region. 300,000 tested, 0.82% active. alpha-synuclein 5'UTR reporter, inhibitor activity. inhibition, % (tested at 7.5 µM). AID 1813; in the data active = inhibition above about 60%;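 note: H4 neuroglioblastoma cells stably carrying SNCA 5'UTR luciferase fusion; 0% = DMSO wells and 100% = positive control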
Gli-Sufu antag – Gli-Sufu pathway antagonism; Sufu-KO-LIGHT fibroblasts, Gli luciferase reporter luminescence; inhibition, % at 5 µM; 340,000 tested, 0.74% active; AID 588413;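 active = inhibition above about 55%, limit read from the data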;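 note: 0% = DMSO-treated cells and 100% = wells with medium but no cells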
697 NFkB inh – lowers PMA/ionomycin-induced NF-kB signal in 697 B cells; inhibition, % at 4 µM; 330,000 tested, 0.33% active; 697 B-cell NF-kB luciferase reporter, 16 h; in the data active = inhibition above about 35%
Mdm2-MdmX inh – inhibitors of human Mdm2/MdmX interaction; O15151+Q00987; SaOS-2 split-luciferase Mdm2/MdmX complementation, luminescence; inhibition, % at 8 µM; 330,000 tested, 3% active; AID 485346;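 active = inhibition of at least 50% at 8 µM in the primary screen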
Target sequence (O15151 whole entry, looked up): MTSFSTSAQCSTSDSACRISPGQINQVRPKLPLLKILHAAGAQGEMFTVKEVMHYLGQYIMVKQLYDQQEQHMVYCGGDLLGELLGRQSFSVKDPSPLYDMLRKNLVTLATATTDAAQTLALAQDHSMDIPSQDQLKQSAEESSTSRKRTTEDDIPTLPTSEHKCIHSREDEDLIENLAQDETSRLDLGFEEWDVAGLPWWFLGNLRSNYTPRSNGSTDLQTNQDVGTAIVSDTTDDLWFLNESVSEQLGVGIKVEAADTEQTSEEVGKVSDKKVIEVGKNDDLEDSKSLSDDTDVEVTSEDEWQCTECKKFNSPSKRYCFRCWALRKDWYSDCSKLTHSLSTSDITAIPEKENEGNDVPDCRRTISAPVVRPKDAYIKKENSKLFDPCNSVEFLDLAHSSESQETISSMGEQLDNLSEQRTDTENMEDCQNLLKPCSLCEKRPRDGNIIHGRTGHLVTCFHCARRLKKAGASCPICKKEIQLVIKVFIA
Target sequence (Q00987 whole entry, looked up): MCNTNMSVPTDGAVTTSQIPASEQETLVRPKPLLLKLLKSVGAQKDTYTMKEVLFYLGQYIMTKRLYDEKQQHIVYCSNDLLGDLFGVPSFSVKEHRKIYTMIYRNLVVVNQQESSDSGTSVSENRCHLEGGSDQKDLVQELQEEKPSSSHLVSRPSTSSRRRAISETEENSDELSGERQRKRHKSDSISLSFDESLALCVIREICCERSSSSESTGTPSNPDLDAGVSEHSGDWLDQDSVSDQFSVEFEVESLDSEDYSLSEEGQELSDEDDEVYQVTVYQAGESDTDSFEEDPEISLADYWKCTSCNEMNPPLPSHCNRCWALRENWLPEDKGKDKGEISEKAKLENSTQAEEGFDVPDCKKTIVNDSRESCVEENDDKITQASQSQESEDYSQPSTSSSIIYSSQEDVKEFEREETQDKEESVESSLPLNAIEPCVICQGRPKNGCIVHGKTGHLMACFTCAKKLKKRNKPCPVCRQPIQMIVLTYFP
Jurkat NFkB inh – inhibitors of the PMA/ionomycin-induced NF-kB reporter in Jurkat cells | PMA/ionomycin-induced NF-kB luciferase reporter, luminescence | inhibition, % at 4 µM | 330,000 tested, 0.53% active | AID 435003; in the data active = inhibition above about 50%
CSC inhib – blocks cancer stem cells; cancer stem cell-like cells viability, luminescence; inhibition, % at 7.5 µM; 300,000 tested, 1.1% active; in the data active = inhibition above about 75%; tested in HMLE shEcad cells
Mdm2-MdmX conf – human Mdm2/MdmX binding inhibition, confirmed | shares compounds with Mdm2-MdmX inh | luminescent assay | inhibition, % at 8 µM | 10,000 tested, 55% active; in the data active = inhibition above about 40%
FLuc counter – inhibits full-length luciferase, flagging false Mdm2/MdmX hits; shares compounds with Mdm2-MdmX inh; SaOS-2 full-length luciferase counterscreen, luminescence; inhibition, % at 8 µM; 6,200 tested, 77% active; AID 504607;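 active = mean inhibition at 8 µM reaching about 37%, which flags the compound as non-specific, limit read from the data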;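 note: p53-null SaOS-2 cells with luciferase driven by a doxycycline-inducible promoter; compound on cells about two nights before reading with doxycycline added after day one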
Starred values were filed as active, the others as inactive; ? = inconclusive; nt = no result shown.

SMILES | aSyn 5UTR inh | Gli-Sufu antag | 697 NFkB inh | Mdm2-MdmX inh | Jurkat NFkB inh | CSC inhib | Mdm2-MdmX conf | others
Nc1ccc2nc(-c3ccccc3)c(-c3ccccc3)nc2c1 | 14 | -13 | -19 | 4 | 14 | -16 | nt
CCOC(=O)c1cccc2c(=O)c(C(=O)c3ccc(Cl)cc3)c(C(=O)OC)[nH]c12 | -11 | -3 | 10 | -11 | 7 | 0 | nt
COc1ccc(-c2cc(C(F)(F)F)n3ncc(C(=O)N4CCc5ccccc5C4)c3n2)cc1 | -22 | 6 | 13 | 54* | -7 | 8 | 22
O=C(OCc1ccccc1F)c1cc2ccccc2cc1O | -21 | 9 | 0 | 11 | 4 | -14 | nt
O=C(NNc1c2ccccc2nc2ccccc12)C(O)c1ccccc1 (stereo not drawn) | 19 | 2 | -22 | 78* | 7 | -8 | 82* | FLuc counter=34
OCCNc1ncnc2c1cnn2Cc1ccccc1 | -3 | 8 | nt | nt | nt | -7 | nt
Cc1cc2c(c(SCC(=O)NCc3ccccc3Cl)n1)C(=O)OC2 | 7 | -17 | 17 | -1 | -25 | 5 | nt
O=C1[C@H]2[C@@H](c3ccc(F)cc3)N3C(=O)N(c4ccc(Br)cc4)C(=O)[C@@]3(Cc3ccccc3)[C@H]2C(=O)N1C1CCCCC1 | -2 | -11 | -19 | 84* | 3 | 8 | 94* | FLuc counter=27
O=c1[nH]c(=O)n(Cc2ccccc2)c2nc(-c3ccco3)cc(C(F)(F)F)c12 | 28 | -3 | 11 | 53* | 16 | 16 | 27
COc1ccc(OCCCn2cc(/C=C3/C(=N)N4C=C(C)SC4=NC3=O)c3ccccc32)cc1 | -70 | -3 | -42 | 65* | -22 | 10 | 71* | FLuc counter=69*
CSc1cc(-c2ccccc2)n(Cc2c(Cl)cccc2Cl)c(=O)c1C#N | -51 | 0 | -25 | 66* | 43 | 59 | 51* | FLuc counter=69*
COc1ccc(C(=O)Nn2c(SCC(=O)N3CCC(C)CC3)nc3ccccc3c2=O)cc1 | 83* | 16 | -130 | 59* | -57 | 11 | 48* | FLuc counter=142*
CCN1CCN(c2ccc(NC(=O)CCc3c(C)nc4c(-c5ccc(F)cc5)c(C)nn4c3C)cc2)CC1 | -39 | 32 | -21 | 55* | 10 | 81* | 36
CCOC(=O)/C=C/[C@H]1CCc2cccc(C)c2O1 | nt | 1 | 16 | 18 | 11 | 15 | nt
CCC(=O)Nc1cc2c3c(c1)CCN3C(=O)CC2 | -9 | -11 | 0 | 9 | 8 | -6 | nt
O=C(CSc1nc2cc([N+](=O)[O-])ccc2n1-c1ccccc1)NCc1ccc2c(c1)OCO2 | -7 | -4 | 4 | 56* | 32 | -2 | 22
COc1ccc(C2=Nn3c(nnc3-c3ccccc3F)SC2)cc1OCC1CC1 | nt | 15 | -33 | 84* | 18 | 57 | 62* | FLuc counter=37*
COc1ccc(OC)c(Nc2c3c(nc4ccccc24)CCC3)c1 | 106* | nt | -38 | 51* | 27 | 57 | 62* | FLuc counter=79*
Cc1ccc(Nc2c(-c3ccccn3)nc3cc(C)ccn23)cc1 | 35 | 31 | -5 | 92* | 9 | 98* | 89* | FLuc counter=55*
CCN1C(=NCc2cc(OC)c(OC)c(OC)c2)N[C@@H](c2ccccc2)C(C(=O)OC)=C1C | nt | 7 | 13 | 20 | 9 | -8 | nt
CC(=O)c1cccc(N(C(=O)CNC(=O)c2ccco2)C(C(=O)NC2CCCC2)c2ccco2)c1 (stereo not drawn) | -10 | -4 | 5 | 10 | -13 | 0 | nt
CC(C)N1CCc2c(sc(NC(=O)c3cc(-c4cccs4)nc4ccccc34)c2C(N)=O)C1 | -53 | 43 | 16 | 73* | 23 | ? | 33
Cc1nc(Sc2ccc(Br)cc2)c(C#N)c(C)c1[N+](=O)[O-] | -45 | 5 | -4 | 53* | -22 | 83* | 32
Cc1ccccc1OCC(=O)OCC(=O)c1ccc[nH]1 | nt | nt | -12 | -58 | 10 | nt | nt
CCN(CCNCC(O)COc1ccccc1C(C)C)c1cccc(C)c1 (stereo not drawn) | 4 | -3 | 1 | 68* | -9 | 100* | 41* | FLuc counter=75*
